# Hits are enriched below; roughly 6.5% of the tested compounds scored in any of these assays.
# Lassa entry inh – Lassa virus entry inhibition; Lassa virus pseudotype entry inhibition, cell reporter; Potency, µM (titrated, usually from 37.9 µM), without a hit: at the top dose activity change, negative = inhibition, hits mostly inhibitors; actives 1.2% (n = 300,000); AID 540256; calls by dose curve; tested in HEK293 cells; further: potency means the concentration at half of the fitted maximal effect; nearly all actives have a fitted effect of over 50% in size
# HCMV antiviral – inhibitors of human cytomegalovirus. HFF cells, HCMV-luciferase reporter, 72 h; stronger effect = lower value. activity change, negative = inhibition, % at 57.5 µM. actives 4.5% (n = 410,000); in the data active means activity change below about -60%; inconclusive means no clear call, values can overlap the other calls; inactive means above about -39%
#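 Screen run at 2 compound doses on HFFs infected with reporter HCMV, MOI 1 PFU/cell. Luciferase activity from cell lysates at 72 h post infection gave inhibition relative to buffer-only and Salinomycin wells.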
# Vaccinia mCherry – vaccinia inhibition (mCherry reporter). Vaccinia virus mCherry reporter infection, fluorescence. Potency, µM (titrated, usually from 36.5 µM), without a hit: at the highest dose activity change, negative = inhibition, usual class: inhibitors. actives 0.63% (n = 310,000); calls by dose curve; tested in A549 cells; further: potency means the concentration at half of the fitted maximal effect; nearly all actives have a fitted effect of over 35% in size
# FMDV antiviral – antivirals against foot and mouth disease virus | FMDV antiviral cell-based qHTS | Potency, µM (series often up to 57.9 µM), for the others: at the top dose activity change, negative = inhibition, actives largely listed as inhibitors | actives 1.2% (n = 410,000); calls by dose curve; tested in HEK293T cells; further: read-out not given here; potency means the concentration at half of the fitted maximal effect; nearly all actives have a fitted effect of over 45% in size
# Vaccinia Venus – vaccinia inhibition (Venus reporter); Vaccinia virus Venus reporter expression, fluorescence; Potency, µM (highest dose often 36.5 µM), for inactives: at the highest dose activity change, negative = inhibition, usual class: inhibitors; actives 0.46% (n = 330,000); AID 720580; calls by dose curve; tested in A549 cells; further: potency means the concentration at half of the fitted maximal effect; nearly all actives have a fitted effect of over 30% in size
# MARV entry inh – blocks Marburg virus binding to or entry into cells; Marburg virus pseudotyped entry inhibition, cell reporter; Potency, µM (highest dose often 37.8 µM), for the others: at the top dose activity change, negative = inhibition, hits mostly inhibitors; actives 1.8% (n = 300,000); AID 540276; calls by dose curve; tested in HEK293 cells; further: potency means the concentration at half of the fitted maximal effect
# An asterisk follows results filed as active; i = inactive; u = inconclusive; x = no result given; [ ] = dose if it differs, or a comment. On the % scale 0 is the no-effect control and ±100 the full control effect.
SMILES,Lassa entry inh,HCMV antiviral,Vaccinia mCherry,FMDV antiviral,Vaccinia Venus,MARV entry inh
COC(=O)NC(c1ccccc1)C(C(=O)OC)C(=O)OC (stereo not given),x,x,x,x,x,28%[14.2 µM]
CCOC(=O)N1CCN(Cc2nc3cc([N+](=O)[O-])ccc3n2C(C)C)CC1,2%[46.1 µM],-7,-13%,u,-10%,4%[46.1 µM]
Cc1cc(C(=O)N/N=C2\CC(=O)c3ccccc32)c(C)n1-c1ccccc1,u,60,u,-4%,-7%,u
CCC1CN(CCC(=O)N2CCN(c3ncccn3)CC2)Cc2cc(OC)ccc2O1 (stereo not given),x,x,-15%,-19%,0%,x
O=C(CSc1nc2c(sc3ccccc32)c(=O)n1-c1ccccc1)NCc1ccco1,u,-81*,x,-7%,x,u
Cc1csc(NC(=O)CSc2ncnc3c2cnn3-c2ccccc2Cl)n1,u,x,u,14µM*,u,13µM*
CN1CCc2c(OCC(=O)N3CCCc4ccccc43)cccc2C1=O,u,-11,-20%,u,-14%,3.2µM*
COc1ccc(-c2ccnc(-n3ncc(C(=O)NCc4cccnc4)c3C3CC3)n2)cc1F,x,x,-27%,u,-9%,x
Cc1ccc(Nc2nc(N)nc(CN3CCN(c4ccccc4)CC3)n2)cc1Cl,-26%,2,x,-9%,x,-42%
O=C(NCCc1nc2ccccc2n1CCOc1cccc2ccccc12)C1CCCCC1,x,x,-14%,x,-26%,x
C[C@]12C=CC(=O)C=C1CCC1C2C(=O)C[C@]2(C)C1CC[C@]2(O)C(=O)CO (stereo not given in full),x,x,-11%,-2%,-3%,x
CC(C)c1nc2sc3c(SCC(=O)NCc4ccco4)ncnc3c2c2c1CCC2,u,12,x,u,14µM*,u
CCN(CC)c1cc(C)nc2nc(-c3ccc(C)cc3)nn12,23%[46.1 µM],-4,-29%,0%,6%,-3%[46.1 µM]
CC(C)(C)c1ccc(C(=O)Nc2ccc(Cl)cc2)cc1,u,24,-13%,141%,-15%,u
CN(C)c1nc2c(N)ncnc2n1[C@H]1O[C@@H](CO)[C@H](O)[C@@H]1O,-11%[46.1 µM],-70*,i,5%,-11%,17%[46.1 µM]
Cc1ccc(CN2CCCn3nc(C(=O)NCCc4ccc(Cl)cc4)cc3C2=O)cc1,1%[46.1 µM],-12,-21%,-16%,-16%,x
CCOC(=O)N1CCC(n2c(SCC(=O)Nc3nccs3)nc3ccsc3c2=O)CC1,u,-90*,x,-2%,x,u
Cc1ccc(NC(=O)c2cc(S(=O)(=O)N3CCOCC3)c(Cl)cc2Cl)cc1,u,u,u,25µM*,-29%,x
CC(=O)Nc1ccc(C(=O)N2CCCc3ccccc32)cc1,-1%,26,-15%,8%,-12%,29%
Fc1ccccc1N1CCN(c2nccn3nc(-c4ccc(Br)cc4)cc23)CC1,4%[46.1 µM],27,-4%,-10%,13%,-3%[46.1 µM]
CCCCCc1ccc(OCCCC[n+]2ccc(C)cc2)c(CCCCC)c1,4.5µM*,-100*,u,u,u,u
COC(=O)/C=C/c1cccc(N(Cc2ccc(-c3ccc(N(C)C)cc3)cc2)C(=O)C2CCCCC2)c1,x,x,x,-5%,x,x
COc1ccc(CNC(C)C2COc3ccccc3O2)c(OC)c1 (stereo not given),2%,-8,x,-23%,-6%,11µM*
CN(C)S(=O)(=O)N1CCC(Oc2ccc(C(=O)NCC(C)(C)CO)cc2)CC1,1%,-64*,-16%,4%,-12%,-19%[46.1 µM]
COC(=O)c1ccccc1NC(=O)C1=CC(c2ccc(C)cc2)=NS(=O)(=O)N1C,u,-2,-1%,-2%,-10%,u
SMILES,Lassa entry inh,HCMV antiviral,Vaccinia mCherry,FMDV antiviral,Vaccinia Venus,MARV entry inh
C(=C\c1ccnc2ccccc12)/c1ccc2c(c1)OCO2,x,x,-18%,x,-17%,x
CCOC(=O)c1ccc(N2C(=O)c3n[nH]c(C)c3C2c2cccc(Br)c2)cc1 (stereo not given),u,-32,-4%[7.34 µM],-29%,-3%[7.34 µM],u
COc1cc(NC(=O)Cn2c(=O)n(CC(=O)NCCc3ccc(OC)c(OC)c3)c(=O)c3sccc32)cc(OC)c1,2%[46.1 µM],u,-14%,-18%,-14%,-20%[46.1 µM]
CC(C)[C@@H](OCc1ccccc1)[C@H](C)/C=N/OC[C@@H](C)[C@H](OCc1ccccc1)C(C)C,x,x,x,x,x,25%[14.2 µM]
C/C(CC(c1ccccc1)c1c(O)c2ccccc2oc1=O)=N\NC(N)=S (stereo not given),0%,48,4µM*,-6%,7.9µM*,u
CC1(C)CC(=O)C=C(c2cccc(Br)c2)C1,x,-64*,i,-3%,-9%,x
O=C(/C=C/c1ccc(Cl)cc1)NC(=S)Nc1ccc(NC(=O)c2ccco2)cc1,1.6µM*,-70*,-21%,-22%,-29%,u
COc1ccc(S(=O)(=O)Nc2c(C)cc(C)cc2C)c2cccnc12,x,-62*,i,u,-16%,x
CC(C)(CNC(=O)c1ccc(S(=O)(=O)Nc2ccccc2F)cc1)N1CCOCC1,-27%,-28,-19%,-9%,-3%,-27%
COC(=O)C/C=C/[C@@H](C)[C@H](NC(=O)OCC(Cl)(Cl)Cl)c1ccc2ccccc2c1,x,x,x,x,x,-18%[14.2 µM]
Clc1ccc2nc(-c3ccc(Cl)nc3)[nH]c2c1,u,139,i,26%,-18%,7.9µM*
Cc1ccccc1NC(=S)NC(NC(=O)COc1ccccc1)C(Cl)(Cl)Cl (stereo not given),-10%,-8,u,-25%,-25%,u
O=C(NCCCN1CCc2ccccc2C1)C1CCN(c2nnc(-n3cccc3)s2)CC1,6%,2,-14%,-30%,-5%,15µM*
COc1ccccc1NC(=O)Nc1nc(CC(=O)N2CCN(c3ccccc3)CC2)cs1,u,-6,1µM*,u,-28%,7%[46.1 µM]
CCOc1ccc(C(=O)/C=C/c2ccc(OC)c(OC)c2)cc1,u,102,-22%,u,-20%,u
Cc1cccc2nc(COc3ccc(Cl)c4cccnc34)cn12,u,-80*,-5%,14%,-22%,-4%[46.1 µM]
CCOC(=O)N1C(=O)[C@@](c2ccc(Cl)cc2)(C(C)C)N1C(=O)OCC,x,44,u,u,13µM*,x
Nc1ccc(-c2cc3ccccc3oc2=O)cc1,0.71µM*,u,-11%,1.1µM*,0%,u
Cc1nnc(NC(=O)C2COc3ccccc3O2)s1 (stereo not given),u,71,-14%,32%,-7%,-13%
Cc1nnc(SCC(=O)N/N=C/c2cn(-c3ccccc3)nc2-c2ccccc2)n1-c1ccccc1,u,3,u,28µM*,u,u
Ic1ccccc1CN[C@@H]1C2CCN(CC2)[C@H]1C(c1ccccc1)c1ccccc1,x,x,x,x,x,4.6µM*
FC(F)(F)c1nc(-c2ccncc2)ncc1-c1nnnn1-c1ccccc1,-7%,3,x,-13%,x,-1%

# Screening results deposited in PubChem BioAssay by National Center for Advancing Translational Sciences (NCATS).
